Assay results: PubChem BioAssay (Tox21)
“And” between values parts separate entries of the source, which are not always exact repeats. Equal values may be shown once. Results filed as inconclusive are left out. A structure can be active in one record and inactive in another. The source made the active and inactive calls. Unless noted, calls follow the shape of the dose curve; as a rule, active = well fitted curve in the direction sought with a large enough effect in the repeat runs; inconclusive = weak or mixed curves; inactive = no such curve, though single readings can be large; an effect the other way counts as inactive or inconclusive.

Tests used:
[1] = qHTS assay to identify small molecule agonists of the estrogen receptor beta (ER-beta) signaling pathway - cell viability counter screen (AID 1259380); also: nearly all actives have a fitted effect of over 30% in size
Procedure, shortened: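 Compounds dissolved in DMSO were pin-transferred onto ER-beta-UAS-bla HEK293T cells that had settled 6 hr, and exposure ran 16 hr at 37C. Following the reporter read, CellTiter-Glo luminescence after 30 min at room temperature indicated cytotoxicity.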

[2] = target: Androgen receptor (Homo sapiens) (UniProt P10275); assay: qHTS assay to identify small molecule agonists of the androgen receptor (AR) signaling pathway in the presence of an antagonist (AID 1259381; calls by dose curve; also: nearly all actives have a fitted effect of over 15% in size; also: potency is read from the fitted curve at half-maximal effect)
Sequence of Androgen receptor (Homo sapiens) (P10275 whole entry, looked up): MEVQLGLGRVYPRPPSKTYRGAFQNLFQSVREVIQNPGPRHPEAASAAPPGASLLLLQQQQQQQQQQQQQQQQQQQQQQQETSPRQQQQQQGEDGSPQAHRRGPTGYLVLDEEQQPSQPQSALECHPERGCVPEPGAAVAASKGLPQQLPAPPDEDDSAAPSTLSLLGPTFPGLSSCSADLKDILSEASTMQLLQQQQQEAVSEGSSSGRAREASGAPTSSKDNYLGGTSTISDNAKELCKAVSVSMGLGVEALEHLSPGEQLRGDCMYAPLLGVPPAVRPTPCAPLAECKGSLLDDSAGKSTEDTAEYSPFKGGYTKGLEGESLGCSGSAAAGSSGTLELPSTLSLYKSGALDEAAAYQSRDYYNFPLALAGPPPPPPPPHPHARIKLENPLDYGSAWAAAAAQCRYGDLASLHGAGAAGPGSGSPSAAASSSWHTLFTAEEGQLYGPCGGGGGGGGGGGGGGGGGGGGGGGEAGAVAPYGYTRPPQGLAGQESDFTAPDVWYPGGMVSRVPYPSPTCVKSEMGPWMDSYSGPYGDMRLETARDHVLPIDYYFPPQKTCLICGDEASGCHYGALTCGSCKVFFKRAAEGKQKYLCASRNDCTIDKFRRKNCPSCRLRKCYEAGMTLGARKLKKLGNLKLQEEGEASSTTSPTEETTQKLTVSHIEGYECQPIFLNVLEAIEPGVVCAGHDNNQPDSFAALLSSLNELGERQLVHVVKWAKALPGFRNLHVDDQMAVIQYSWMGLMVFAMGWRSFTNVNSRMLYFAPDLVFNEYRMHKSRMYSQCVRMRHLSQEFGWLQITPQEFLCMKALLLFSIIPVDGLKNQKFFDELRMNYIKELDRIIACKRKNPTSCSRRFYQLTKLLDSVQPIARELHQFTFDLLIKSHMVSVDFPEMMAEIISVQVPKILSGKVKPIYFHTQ
Procedure, shortened: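 Plated MDA-kb2 cells (3,000/well) were pre-incubated 5hr, given nilutamide (3.0uM final) or buffer, then dosed with compounds in DMSO at 15 concentrations. Luciferase activity was quantified by luminescence after 16hr at 37C.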

[3] = qHTS assay to identify small molecule antagonists of the estrogen receptor beta (ER-beta) signaling pathway - cell viability counter screen (AID 1259382);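 also: HEK293T cells carrying ER-beta-UAS-bla reporter stimulated with estradiol; series mostly up to about 92 µM; nearly all actives have a fitted effect of over 55% in size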
Procedure, shortened: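 CellTiter-Glo ATP luminescence measured after the LiveBLAzer read in the same wells; ER-beta-UAS-bla HEK293T cells, 16 hr compound treatment with 1nM 17-beta-estradiol agonist at 37C, 5% CO2.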

[4] = target: Estrogen receptor (Homo sapiens) (UniProt P03372); assay: qHTS assay to identify small molecule agonists of the estrogen receptor alpha (ER-alpha) signaling pathway in the presence of an antagonist (AID 1259383; calls by dose curve; also: top concentration of the series differs between compounds; nearly all actives have a fitted effect of over 15% in size)
Sequence of Estrogen receptor (Homo sapiens) (P03372 whole entry, looked up): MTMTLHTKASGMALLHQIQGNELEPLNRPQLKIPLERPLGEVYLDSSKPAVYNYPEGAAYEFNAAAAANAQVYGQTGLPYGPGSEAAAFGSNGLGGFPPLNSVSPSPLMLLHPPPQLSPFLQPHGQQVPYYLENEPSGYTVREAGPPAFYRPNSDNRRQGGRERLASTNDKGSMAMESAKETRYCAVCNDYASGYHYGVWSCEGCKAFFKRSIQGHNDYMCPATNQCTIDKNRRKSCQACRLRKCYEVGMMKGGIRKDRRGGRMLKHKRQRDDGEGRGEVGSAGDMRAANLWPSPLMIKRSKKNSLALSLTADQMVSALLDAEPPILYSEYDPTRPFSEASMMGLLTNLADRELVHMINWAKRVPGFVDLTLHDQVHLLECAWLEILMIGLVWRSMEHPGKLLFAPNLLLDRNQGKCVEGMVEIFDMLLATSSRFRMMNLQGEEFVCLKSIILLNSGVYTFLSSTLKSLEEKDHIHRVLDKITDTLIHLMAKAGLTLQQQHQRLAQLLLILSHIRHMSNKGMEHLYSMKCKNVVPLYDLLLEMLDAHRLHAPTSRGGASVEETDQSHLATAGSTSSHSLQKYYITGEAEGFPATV
Procedure, shortened: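 Luminescent ERE-luciferase reporter, VM7Luc4E2 cells (endogenous ER-alpha); 10.0nM ICI-182,780 final; 15-point compound titration; 22hr at 37C; ONE-Glo, 30min RT.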

[5] = qHTS assay to identify small molecule agonists or antagonists of the thyroid stimulating hormone receptor (TSHR) signaling pathway - wild type cell line counter screen (AID 1259384; calls by dose curve)
Procedure, shortened: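 Wild-type Hek293 cells, 800/well, 18 h at 37C, then compound with Ro20-1724 for 30 min RT. cAMP by HTRF (cAMP-d2/anti-cAMP cryptate), 1 h RT, fluorescence read. 15 concentrations, triplicates.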

[6] = target: Thyrotropin receptor (Homo sapiens) (UniProt P16473); assay: qHTS assay to identify small molecule antagonists of the thyroid stimulating hormone receptor (TSHR) signaling pathway (AID 1259385; calls by dose curve; also: nearly all actives have a fitted effect of over 20% in size)
Sequence of Thyrotropin receptor (Homo sapiens) (P16473 whole entry, looked up): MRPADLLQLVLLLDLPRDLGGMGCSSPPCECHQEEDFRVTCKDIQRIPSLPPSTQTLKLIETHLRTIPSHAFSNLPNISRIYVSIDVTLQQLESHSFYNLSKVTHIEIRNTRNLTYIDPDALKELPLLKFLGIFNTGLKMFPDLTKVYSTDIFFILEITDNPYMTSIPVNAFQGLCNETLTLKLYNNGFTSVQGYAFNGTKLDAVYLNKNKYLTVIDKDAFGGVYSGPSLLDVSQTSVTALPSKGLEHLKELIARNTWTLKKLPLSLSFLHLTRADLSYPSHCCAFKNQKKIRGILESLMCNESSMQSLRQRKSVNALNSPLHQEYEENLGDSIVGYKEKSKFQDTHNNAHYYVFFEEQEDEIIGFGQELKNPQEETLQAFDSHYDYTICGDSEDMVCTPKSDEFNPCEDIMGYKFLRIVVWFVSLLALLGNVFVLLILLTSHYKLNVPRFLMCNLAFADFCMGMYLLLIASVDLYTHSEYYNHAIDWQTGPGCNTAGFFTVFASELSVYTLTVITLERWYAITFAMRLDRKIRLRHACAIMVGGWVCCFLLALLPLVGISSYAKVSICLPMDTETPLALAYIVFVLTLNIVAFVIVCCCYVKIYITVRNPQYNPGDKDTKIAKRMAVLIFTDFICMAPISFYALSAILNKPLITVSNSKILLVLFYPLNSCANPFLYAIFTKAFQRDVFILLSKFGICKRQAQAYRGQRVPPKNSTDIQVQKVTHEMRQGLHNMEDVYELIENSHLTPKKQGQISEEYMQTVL
Procedure, shortened: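 TSHR-HEK293 cells (800/well) plated 18 h, then compounds with Ro20-1724 and TSH at 1.5 ng/mL final, 30 min at room temperature. cAMP quantified by HTRF (cAMP-d2/anti-cAMP-cryptate, 1 h); 15 concentrations in triplicate.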

[7] = qHTS assay to identify small molecule agonists of the estrogen receptor alpha (ER-alpha) signaling pathway in the presence of an antagonist - cell viability counter screen (AID 1259386);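 also: series mostly up to about 92 µM; cells exposed to compounds for 22 h at 37 °C before the viability read; nearly all actives have a fitted effect of over 30% in size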
Procedure, shortened: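 Using estrogen-depleted VM7Luc4E2 cells, the 15-concentration compound series was applied together with 10.0nM ICI-182,780 and incubated 22hr at 37C/5% CO2. Cell viability was then scored by CellTiter-Fluor.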

[8] = target: Progesterone receptor (Homo sapiens) (UniProt P06401); assay: qHTS assay to identify small molecule agonists of the progesterone receptor (PR) signaling pathway (AID 1346784; calls by dose curve; also: nearly all actives have a fitted effect of over 30% in size; also: potency is read from the fitted curve at half-maximal effect)
Sequence of Progesterone receptor (Homo sapiens) (P06401 whole entry, looked up): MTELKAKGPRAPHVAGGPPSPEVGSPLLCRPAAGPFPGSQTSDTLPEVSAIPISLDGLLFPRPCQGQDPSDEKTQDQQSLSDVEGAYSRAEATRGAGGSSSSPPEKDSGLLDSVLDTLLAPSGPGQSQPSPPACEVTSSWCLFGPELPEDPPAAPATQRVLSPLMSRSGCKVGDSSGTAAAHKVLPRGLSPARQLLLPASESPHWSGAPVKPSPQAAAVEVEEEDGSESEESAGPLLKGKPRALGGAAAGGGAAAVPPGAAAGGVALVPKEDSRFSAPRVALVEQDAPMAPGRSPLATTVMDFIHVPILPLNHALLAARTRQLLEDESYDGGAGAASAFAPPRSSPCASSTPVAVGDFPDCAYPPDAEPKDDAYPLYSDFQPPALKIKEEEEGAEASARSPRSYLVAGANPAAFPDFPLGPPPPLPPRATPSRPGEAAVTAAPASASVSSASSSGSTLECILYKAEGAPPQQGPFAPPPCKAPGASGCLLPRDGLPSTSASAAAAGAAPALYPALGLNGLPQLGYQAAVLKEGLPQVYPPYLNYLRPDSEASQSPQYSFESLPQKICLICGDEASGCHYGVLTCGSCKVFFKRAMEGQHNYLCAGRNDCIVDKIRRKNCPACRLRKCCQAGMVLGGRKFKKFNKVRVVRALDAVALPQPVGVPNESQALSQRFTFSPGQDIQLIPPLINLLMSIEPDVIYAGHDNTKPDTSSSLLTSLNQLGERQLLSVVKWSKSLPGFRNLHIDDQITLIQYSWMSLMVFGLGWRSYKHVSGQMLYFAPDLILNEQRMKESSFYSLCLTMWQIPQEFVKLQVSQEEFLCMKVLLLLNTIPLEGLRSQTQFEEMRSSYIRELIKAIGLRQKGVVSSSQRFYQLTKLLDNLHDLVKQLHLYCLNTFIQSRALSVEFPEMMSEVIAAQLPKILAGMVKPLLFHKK
Procedure, shortened: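 Using charcoal-stripped serum (2%) to limit endogenous steroids, PR-UAS-bla HEK 293T cells received compounds for 16 hr at 37C after 6 hr plating; beta-lactamase FRET fluorescence was recorded following 2 hr substrate loading at room temperature.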

[9] = target: Progesterone receptor (Homo sapiens) (UniProt P06401); assay: qHTS assay to identify small molecule antagonists of the progesterone receptor (PR) signaling pathway (AID 1346795; active = well fitted inhibition curve with a large enough effect in the signal ratio in the repeat runs, not every such curve was filed as active; the % refers to the signal ratio)
Procedure, shortened: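 Inhibition of R5020-induced (1 nM final) beta-lactamase reporter signal in PR-UAS-bla HEK293T cells was scored by FRET fluorescence after overnight (16 hr) compound treatment.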

[10] = qHTS assay to identify small molecule antagonists of the progesterone receptor (PR) signaling pathway - cell viability counter screen (AID 1346798); also: series mostly up to about 92 µM; nearly all actives have a fitted effect of over 50% in size
Procedure, shortened: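 ATP content as viability readout: CellTiter-Glo luminescence, 30 min room temperature, in PR-UAS-bla HEK293T cells after 16 hr compound/R5020 treatment at 37C and 5% CO2.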

[11] = qHTS assay to identify small molecule agonists of the progesterone receptor (PR) signaling pathway - cell viability counter screen (AID 1346799; calls by dose curve; also: nearly all actives have a fitted effect of over 45% in size)
Procedure, shortened: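 Cytotoxicity in PR-bla HEK293T cells: 16 h compound, 37C; CellTiter-Glo added post-FRET read; luminescence after 30 min RT.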

[12] = qHTS assay to identify small molecule antagonists of the TGF-beta/Smad signaling pathway - cell viability counter screen (AID 1346824); also: nearly all actives have a fitted effect of over 50% in size
Procedure, shortened: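 SBE-bla HEK 293T cells, incubated overnight, then compound plus 0.25 ng/mL TGF-beta1 (stock added) for 5 hr at 37 C. Viability was read in the same wells by CellTiter-Glo luminescence after 30 min at room temperature.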

[13] = qHTS assay to identify small molecule agonists of the TGF-beta/Smad signaling pathway - cell viability counter screen (AID 1346829); also: top concentration of the series differs between compounds; nearly all actives have a fitted effect of over 45% in size
Procedure, shortened: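 Tox21 qHTS format: SBE-bla HEK 293T cells treated with DMSO-dissolved compounds for 5 hr; CellTiter-Glo luminescence after 30 min at room temperature.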

[14] = qHTS assay to identify small molecule agonists of the TGF-beta/Smad signaling pathway (AID 1346859; active = well fitted activation curve with a large enough effect in the signal ratio in the repeat runs, not every such curve was filed as active; the % refers to the signal ratio; also: series mostly up to about 77 µM)
Procedure, shortened: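 Stable Smad binding element-beta-lactamase HEK 293T cells; 5 hr compound exposure at 37 C under 5% CO2; 2 hr room-temperature substrate step; fluorescence excited at 405 nm, collected at 460 nm and 530 nm.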

[15] = target: Thyrotropin-releasing hormone receptor (Homo sapiens) (UniProt P34981); assay: qHTS assay to identify small molecule antagonists of the thyrotropin-releasing hormone receptor (TRHR) signaling pathway (AID 1346877; active = well fitted inhibition curve with a large enough effect in the repeat runs, not every such curve was filed as active; also: series mostly up to about 51 µM)
Sequence of Thyrotropin-releasing hormone receptor (Homo sapiens) (P34981 whole entry, looked up): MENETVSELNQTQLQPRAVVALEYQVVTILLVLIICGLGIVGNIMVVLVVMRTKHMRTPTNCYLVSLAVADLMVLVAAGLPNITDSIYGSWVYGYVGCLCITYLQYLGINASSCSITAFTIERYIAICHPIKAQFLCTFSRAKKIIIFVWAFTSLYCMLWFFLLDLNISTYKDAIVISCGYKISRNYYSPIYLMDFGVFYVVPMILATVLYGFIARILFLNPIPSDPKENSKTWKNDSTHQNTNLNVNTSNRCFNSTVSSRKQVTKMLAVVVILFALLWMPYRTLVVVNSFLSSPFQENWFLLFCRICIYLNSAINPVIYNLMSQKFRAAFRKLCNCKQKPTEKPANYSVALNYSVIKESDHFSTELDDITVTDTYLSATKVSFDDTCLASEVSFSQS
Procedure, shortened: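 Calcium signal in dye-loaded TRHR/HEK293 cells; compounds added 5 min before TRH (1 nM final); fluorescence monitored 3 min at 1 s steps.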

[16] = target: Thyrotropin-releasing hormone receptor (Homo sapiens) (UniProt P34981); assay: qHTS assay to identify small molecule agonists of the thyrotropin-releasing hormone receptor (TRHR) signaling pathway (AID 1346891; calls by dose curve;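 also: HEK293 cells expressing TRHR with calcium dye readout; series mostly up to about 58 µM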)
Procedure, shortened: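 In 1536-format, 1500 TRHR-Hek293 cells per well grew 18 h, took up calcium dye for 2 h at 37 °C, received compound, and were read kinetically; 15-point titrations, triplicates.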

[17] = Human pregnane X receptor (PXR) small molecule agonists, qHTS cell viability counter screen (AID 1346977); also: nearly all actives have a fitted effect of over 50% in size; also: potency is read from the fitted curve at half-maximal effect
Procedure, shortened: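 Readout is CellTiter-Fluor fluorescence from PXR-Luc HepG2 cells. Plated cells rested 5hr, then were treated with compounds for 24hr at 37C and 5% CO2, with reagent present during the last hour.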

[18] = Caspase-3/7 induction in HepG2 cells by small molecules, qHTS assay (AID 1346978); also: nearly all actives have a fitted effect of over 15% in size; also: potency is read from the fitted curve at half-maximal effect
Procedure, shortened: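 Wild-type HepG2 cells, 2,000/well, settled 5 hr at 37 C and 5% CO2, then compound-treated for 17 hr; caspase-3/7 activity read by luminescent Caspase-Glo 3/7 after 30 min at room temperature.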

[19] = Caspase-3/7 induction in CHO-K1 cells by small molecules, qHTS cell viability counter screen (AID 1346979); also: nearly all actives have a fitted effect of over 35% in size
Procedure, shortened: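 To flag cytotoxic compounds, treated CHO-K1 wild-type cells were given CellTiter-Fluor at 16hr and read fluorescently after 1hr at 37C; the caspase-3/7 luminescence was measured in these same wells.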

[20] = Caspase-3/7 induction in CHO-K1 cells by small molecules, qHTS assay (AID 1346980); also: nearly all actives have a fitted effect of over 15% in size
Procedure, shortened: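 Wild-type CHO-K1 cells exposed to compounds for 17hr at 37 C, 5% CO2. Caspase-3/7 activity then measured by Caspase-Glo 3/7 luminescence after 30min at room temperature.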

Measured: Potency

Cc1ccc(N(C)C)cc1
inactive: all assays above

CCc1cccc(C)c1N
not listed: [5] | [6]
inactive: all other assays above

OCCOCCOCCO
not listed: [5]
inactive: all other assays above

O=S1(=O)CC=CC1
59 µM (active) and inactive: [18]
39.8 µM (active) and inactive: [17]
not listed: [2] | [19]
inactive: all other assays above

CCCCCCCCCCCCOCCO
not listed: [4] | [9] | [10] | [19]
inactive: all other assays above

COc1cc(Cc2cnc(N)nc2N)cc(OC)c1OC
5.43 µM (active) and inactive: [8]
not listed: [2]
inactive: all other assays above

CC(=O)OCC(=O)[C@@]12N=C(C)O[C@@H]1C[C@H]1[C@@H]3CCC4=CC(=O)C=C[C@]4(C)[C@H]3[C@@H](O)C[C@@]12C
active: [8] 686 nM
not listed: [2]
inactive: all other assays above

C[C@H]1C[C@@H]2[C@H]([C@@H](O)C[C@@]3(C)[C@H]2CC[C@]3(O)C(=O)CO)[C@@]2(C)C=CC(=O)C=C12
active: [2] 54.5 nM and 59.6 nM | [8] 48600 nM
not listed: [4] | [5] | [6] | [9] | [15] | [16] | [19]
inactive: all other assays above
